# Tau fibril FP = qHTS for Inhibitors of Tau Fibril Formation, Fluorescence Polarization; K18 P301L tau heparin fibrillization, Alexa594 FP, 6 h; Microtubule-associated protein tau (Homo sapiens), P10636; AID 1468, 2008; 280,000 compounds, 0.39% hits; Potency, µM (doses to about 57.7 µM), inactives show at the top dose activity, negative = inhibition, actives largely listed as inhibitors; also: nearly all actives have a fitted effect of over 55% in size
# Target sequence (P10636 561-689 P618L limits assumed): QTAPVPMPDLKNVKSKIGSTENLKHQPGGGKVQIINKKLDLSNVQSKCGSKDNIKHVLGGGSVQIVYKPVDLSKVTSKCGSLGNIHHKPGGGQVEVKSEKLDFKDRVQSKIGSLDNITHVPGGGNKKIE
#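 Compound effects on tau fibrillization are measured by Alexa 594 fluorescence polarization (ex 555, em 632 nm). K18 P301L tau is used at 15 uM with 0.24 uM labeled tracer, and 20 uM heparin induces aggregation over 6 hr at 37 C.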
# Tau fibril ThT = qHTS for Inhibitors of Tau Fibril Formation, Thioflavin T Binding. Potency, µM (doses to about 57.4 µM), for the others: top-dose activity, negative = inhibition, most hits filed as inhibitors. recombinant tau K18 P301L, heparin-induced fibrillization, ThT fluorescence. AID 1460, 2008. 270,000 compounds, 2.1% hits; also: nearly all actives have a fitted effect of over 55% in size
#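 Tau K18 P301L fragment (15 uM unlabeled plus 0.24 uM Alexa 594-labeled) in 100 mM sodium acetate pH 7 with compound, fibrillization induced by 20 uM heparin for 6 hr at 37 C. Thioflavin T (30 uM) added, fluorescence read after 1 hr (ex 450, em 510 nm).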
# Tau fluor counter = Counterscreen qHTS for Inhibitors of Tau Fibril Formation, Fluorescence Polarization | tau K18 P301L Alexa594 fluorescence, heparin fibrillization | Potency, µM (titrated, usually from 57.7 µM), without a hit: at the top dose activity change, negative = decrease | 280,000 compounds, 0.93% hits | AID 1463, 2008; also: nearly all actives have a fitted effect of over 55% in size
#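 Human tau K18 P301L (15 uM unlabeled, 0.24 uM Alexa 594-labeled) in 100 mM sodium acetate pH 7 with 20 uM heparin, 6 hr at 37 C. ThT 30 uM added, 1 hr ambient; Alexa 594 FP and total fluorescence read at 555/632 nm.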
# VP16 counter = VP16 counterscreen qHTS for inhibitors of ROR gamma transcriptional activity; Drosophila S2 Gal4-VP16 UAS-luciferase, luminescence, 20 h; Potency, µM (series often up to 53.6 µM), for the others: at the top dose activity, negative = inhibition, most hits filed as inhibitors; 310,000 compounds, 3.5% hits; AID 2546, 2010;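 also: Gal4-VP16 expression switched on by copper sulfate through the metallothionein promoter; nearly all actives have a fitted effect of over 50% in size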
# RORgamma inh = qHTS for inhibitors of ROR gamma transcriptional activity; Potency, µM (doses to about 53.6 µM), for inactives: top-dose activity change, negative = inhibition, most hits filed as inhibitors; 310,000 compounds, 5.4% hits; Nuclear receptor ROR-gamma (Mus musculus), P51450; Drosophila S2 Gal4-RORgamma UAS-luciferase reporter, 20 h; also: nearly all actives have a fitted effect of over 60% in size
# Target sequence (P51450 whole entry, looked up, the tested form may be a part): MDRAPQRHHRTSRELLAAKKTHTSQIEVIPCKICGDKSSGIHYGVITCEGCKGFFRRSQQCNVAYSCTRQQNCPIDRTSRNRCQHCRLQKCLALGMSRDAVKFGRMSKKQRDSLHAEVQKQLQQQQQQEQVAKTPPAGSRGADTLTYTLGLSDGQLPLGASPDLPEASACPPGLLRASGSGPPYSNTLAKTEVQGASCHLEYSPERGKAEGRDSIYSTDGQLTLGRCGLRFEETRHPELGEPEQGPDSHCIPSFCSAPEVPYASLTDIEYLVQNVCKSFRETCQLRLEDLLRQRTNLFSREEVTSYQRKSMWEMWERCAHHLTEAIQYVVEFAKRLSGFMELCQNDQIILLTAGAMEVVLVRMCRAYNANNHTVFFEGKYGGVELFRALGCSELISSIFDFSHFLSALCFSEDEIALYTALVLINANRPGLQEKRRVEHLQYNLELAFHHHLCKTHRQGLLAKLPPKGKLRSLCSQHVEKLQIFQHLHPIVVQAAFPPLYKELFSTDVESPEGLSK
#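 Read-out: Photinus luciferase luminescence; inhibitors lower reporter signal. Insect Schneider cells with Gal4-ROR gamma fusion under metallothionein promoter, UAS reporter; 700 uM final copper sulfate induction, 20 hr, ambient temperature.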
# * hit, by the source's call; ? = inconclusive; / = no result shown; [ ] = remark or other dose. The list is not random: actives were taken first. Their share in the collection is about 7.3%. Calls follow the shape of the dose curve; as a rule, active = well fitted curve in the direction sought with a large enough effect; inconclusive = small, poorly fitted or top-dose-only effect, or another doubt; inactive = no such curve, though single readings can be large; an effect the other way counts as inactive or inconclusive. % is scaled to controls: 0 for no effect and ±100 for the full control effect; potency is read from the fitted curve at half-maximal effect.
SMILES,Tau fibril FP,Tau fibril ThT,Tau fluor counter,VP16 counter,RORgamma inh
Cc1ccn2cc(-c3cccc(NC(=O)CCC(=O)O)c3)nc2c1,/,/,/,10µM*,7.08µM*
Cc1c(CNC2CCCCC2)c(C(=O)O)c(C)n1Cc1ccc(Cl)cc1,2.6%,-8.7%,-4.5%,/,/
O=c1c2cc(F)ccc2[nH]c(=S)n1Cc1ccc(F)cc1,/,/,/,3.16µM*,1.41µM*
CCCCCC(=O)Nc1nc(C)c(-c2csc(Nc3cc(Cl)ccc3OC)n2)s1,2.2%,?,?,-0.9%,-7.6%
COc1ccccc1CN1CCC(n2nccc2NC(=O)CCc2ccccc2)CC1,/,/,/,-1.2%,-14.5%
CN(c1ccc(Cl)cc1)S(=O)(=O)c1nnc(NC(=O)C(C)(C)C)s1,/,/,/,1.6%,12.7%
CC(C)C1COC(c2cccc3ccccc23)=N1 (configuration not stated),-1.1%,?,-10.3%,?,20µM*
COc1c(O)ccc(/C=N/NC(=O)c2ccc3c(c2)OCCO3)c1[N+](=O)[O-],-5.4%,?,-9.0%,1.58µM*,1.12µM*
COc1cccc(/C=N/Nc2ncnc(Cl)c2N)c1O,16.0%,?,-18.2%,3.16µM*,1.78µM*
COc1cccc(NC(=S)NCc2cccs2)c1,0.0%,3.7%,4.7%,?,10µM*
c1nc(NC2CCNCC2)c2cc(-c3ccoc3)ccc2n1,/,/,/,0.2%,5.5%
O=C(O)c1ccccc1Nc1ccc([N+](=O)[O-])cc1C(=O)O,4.0%,/,-2.0%,1.0%,-14.8%
COCCCNC(=S)NNC(=O)c1ccccn1,-6.6%,-11.4%,-13.2%,0.1%,14.1µM*
Cc1ccc(-n2[nH]c(C)c(/C=N/NC(=O)c3ccc(O)cc3O)c2=O)cc1,/,/,/,7.08µM*,2.51µM*
C=CC(C)(O)CC/C=C(\C)CCC=C(C)C (configuration not stated),-3.9%,-4.1%,-7.5%,2.1%,8.1%
FC(F)(F)c1cc(-c2ccccc2)nc(N2CCOCC2)n1,0.2%,0.8%,-4.0%,-2.2%,0.794µM*
COc1ccc(C(=O)NNC(=O)C(=O)/C=C(\O)c2ccc(C)cc2)cc1,/,/,/,?,12.6µM*
CCOC(=O)c1sc(Nc2ccccc2Cl)nc1C,11.8%,/,?,4.4%,-8.4%
CC1CCN(c2ccccc2NC(=S)NC(=O)C(C)(C)C)CC1,0.7%,-3.4%,-9.7%,?,1.58µM*
C=CCc1c(C)nc(C)nc1N/N=C/c1ccc(F)cc1,9.5%,-0.8%,-0.8%,?,?
CN1C(=O)CC[C@@H]1c1cccnc1,/,/,/,2.4%[17 µM],-1.0%[16.9 µM]
COC(=O)c1nnc(C(=O)N(C)Cc2ccccc2)c2[nH]c3ccccc3c12,-0.1%,?,-5.5%,-0.2%,-0.1%
Cc1nn(-c2ccccc2)c(C)c1/C=N/Nc1nc2ccccc2[nH]1,3.6%,-2.2%,-3.0%,-2.0%,5.4%
CCOc1ccc(CNC(=O)c2cnc3sc(N4CCCCCC4)nn3c2=O)cc1OC,-0.9%,0.5%,-4.2%,/,/
S=C(Nc1ccc(Br)cc1)Nc1ccc2c(c1)OCCO2,/,/,/,?,17.8µM*
SMILES,Tau fibril FP,Tau fibril ThT,Tau fluor counter,VP16 counter,RORgamma inh
O=C(Nc1cccc(O)c1)c1cc(S(=O)(=O)N2CCCC2)ccc1Cl,3.9%,-15.6%,-11.4%,-7.7%,17.3%
Cc1ccc(/C=N/NC(=O)C(O)c2ccccc2)o1 (configuration not stated),4.4%,/,-1.4%,4.2%,1.7%
COc1ccccc1OCCCC(=O)Nc1ccc(N2CCOCC2)cc1,-3.2%,?,-9.4%,-21.6%,19.0%
COc1ccc(CCC(=O)NCCNC(=O)CCc2ccc(OC)cc2)cc1,/,/,/,-6.8%,0.9%
O=Nc1c(O)n(Cc2ccc(Cl)cc2Cl)c2ccccc12,-10.2%,?,-22.5%,?,-36.8%
CCc1[nH]nc2c1C(c1ccc(C)o1)C(C#N)=C(N)O2 (configuration not stated),-1.5%[2.34 µM],4.8%,5.6%[2.34 µM],-13.3%,8.3%
COc1ccc(-n2c(SCC(=O)N3CCOCC3)nc(O)cc2=O)cc1,/,/,/,0.3%,11.2µM*
CCc1ccc2oc(-c3cc(N)cc(C)c3O)nc2c1,?,?,?,8.91µM*,?
O=C(CC1C(=O)NCCN1C(=O)Nc1ccccc1)Nc1cc(Cl)cc(Cl)c1 (configuration not stated),/,/,/,4.8%,2.3%
N#Cc1cnn2c(-c3ccccc3)ccnc12,3.9%,5.1%,1.7%,6.0%,-0.1%
COc1cccc(NC(=S)NCc2ccccc2)c1,/,/,/,8.91µM*,10µM*
COc1cccc(-c2cc(C(=O)NCCCn3ccnc3)c3ccccc3n2)c1,0.8%,6.9%,4.0%,-7.6%,14.3%
COc1ccc(C(=O)/C=C(\C)Nc2ccc3c(c2)OCO3)cc1,5.9%,12.6µM*,?,4.8%,?
CCOC(=O)c1c(C)[nH]c(N=Nc2ccc(C)cc2C)c1C,13.0%,6.31µM*,?,-5.1%,-40.2%
Cc1onc(-c2ccccc2)c1C(=O)Nc1nnc(C(C)C)s1,/,/,/,-18.4%,-33.2%
CCOc1ccc(/C=C/C(=O)c2cc(Br)ccc(=O)c2O)cc1,?,4.47µM*,?,22.4µM*,?
Cc1cccn2c(=O)c(C=O)c(Cl)nc12,-9.6%,?,-8.3%,?,14.1µM*
Cc1cc(=O)oc2cc(O[C@@H]3O[C@H](CO)[C@@H](O)[C@H](O)[C@H]3O)ccc12,/,/,/,8.1%,-40.0%
CCOc1ccc2c(c1)-c1c(ssc1=S)C(C)(C)N2C,-2.1%,14.1µM*,12.6µM*[quencher],?,?
CC(=O)N1CCN(C(=S)NC(=O)C23CC4CC(CC(C4)C2)C3)CC1,1.4%,-3.6%,-4.7%,-20.7%,14.1µM*
N#C/C(=C\c1ccc(O)c([N+](=O)[O-])c1)C(=O)NCc1ccccc1,9.2%,15.8µM*,-9.1%,-7.1%,28.2%
N#Cc1ccc(CN2CCC3(CC2)CCN(C(=O)c2ccncc2)CC3)cc1,/,/,/,0.2%,-18.3%
CC(C)OCCCNC1=C(Cl)C(=O)c2ccccc2C1=O,7.2%,12.6µM*,?,?,-43.5%
CN(C)S(=O)(=O)c1cccc(NC(=O)CSc2cccc3cccnc23)c1,/,/,/,?,10µM*
CCCCOc1ccc(C(=O)Nc2ccncc2)cc1,2.3%,-2.8%,-7.7%,7.94µM*,?
CCCNC(=O)COCc1cc(-c2ccc(F)cc2)on1,-4.5%,-5.5%,0.8%,/,/

# From PubChem BioAssay
